Compound activity deposited in PubChem BioAssay by National Center for Advancing Translational Sciences (NCATS).
Rows were chosen to be rich in hits. Some 3.6% of all compounds tested hit in one or more screens of this group.
FBPA Giardia inh: qHTS Assay for Inhibitors of Fructose-1,6-bisphosphate Aldolase from Giardia Lamblia; A8B2U2; purified Giardia FBPA; Potency, µM (top dose mostly 59.6 µM), most hits filed as inhibitors; 0.71% of 290,000 active; AID 2451, 2010; note: nearly all actives have a fitted effect of over 55% in size
Target sequence (A8B2U2 whole entry, looked up): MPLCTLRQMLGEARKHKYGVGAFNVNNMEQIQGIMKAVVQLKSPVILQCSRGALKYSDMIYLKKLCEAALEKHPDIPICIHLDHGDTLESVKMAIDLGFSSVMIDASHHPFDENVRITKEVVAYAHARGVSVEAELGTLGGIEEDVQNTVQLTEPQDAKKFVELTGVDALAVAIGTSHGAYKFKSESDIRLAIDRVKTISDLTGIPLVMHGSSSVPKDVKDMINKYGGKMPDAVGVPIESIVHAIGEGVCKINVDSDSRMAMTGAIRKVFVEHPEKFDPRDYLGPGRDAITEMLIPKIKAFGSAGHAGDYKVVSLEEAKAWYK
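40 nM FBPA preincubated 10 min at RT with compound (up to 57.5 uM final), then substrate plus GAPDH/TPI/NAD/arsenate coupling and diaphorase/resazurin added. Fluorescence read after 20 min at RT, 525/598 nm.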
Sm TGR block: qHTS Assay for the Inhibitors of Schistosoma Mansoni Peroxiredoxins | Schistosoma mansoni thioredoxin glutathione reductase (TGR), Q962Y6 | purified TGR, DTNB reduction, TNB absorbance 405 nm | Potency, µM (doses to about 114 µM), actives largely listed as inhibitors | 3% of 360,000 active; note: nearly all actives have a fitted effect of over 60% in size
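First, TGR (20 nM dispensed) and NADPH were mixed with compound. Second, a 15 min room-temperature incubation followed. Third, further NADPH and then DTNB were added to start the reaction. Finally, TNB absorbance was monitored kinetically.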
AmpC inh detg: qHTS Inhibitors of AmpC Beta-Lactamase (assay with detergent) | P00811 | AmpC hydrolysis of nitrocefin, absorbance 480 nm, 0.01% Triton | Potency, µM (top dose mostly 114 µM), most hits filed as inhibitors | 0.041% of 370,000 active; note: nearly all actives have a fitted effect of over 25% in size
Target sequence (P00811 whole entry, looked up): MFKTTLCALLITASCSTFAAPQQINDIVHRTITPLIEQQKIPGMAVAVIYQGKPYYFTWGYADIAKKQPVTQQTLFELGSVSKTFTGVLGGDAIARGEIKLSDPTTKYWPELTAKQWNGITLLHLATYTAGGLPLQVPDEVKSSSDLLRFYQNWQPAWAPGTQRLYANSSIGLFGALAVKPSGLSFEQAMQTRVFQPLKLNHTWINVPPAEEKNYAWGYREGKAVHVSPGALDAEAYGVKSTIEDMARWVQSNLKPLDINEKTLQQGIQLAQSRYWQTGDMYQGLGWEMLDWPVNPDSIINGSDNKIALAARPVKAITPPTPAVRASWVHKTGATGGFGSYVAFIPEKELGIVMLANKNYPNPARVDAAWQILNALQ
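AmpC (5.3 nM in the dispensed reagent) in 20 mM phosphate pH 7.0 with 0.01% (detergent screen) or 0.0001% Triton X-100 was preincubated with compounds for 15 min at room temperature. Nitrocefin was then added from an 800 uM solution, and hydrolysis was followed at 480 nm.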
AmpC no deterg: qHTS Inhibitors of AmpC Beta-Lactamase (assay without detergent). P00811. AmpC nitrocefin hydrolysis, absorbance 480 nm, 0.0001% Triton. Potency, µM (titrated, usually from 57.1 µM), most hits filed as inhibitors. 0.52% of 330,000 active. AID 485341, 2010; note: nearly all actives have a fitted effect of over 20% in size
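20 mM phosphate pH 7.0 + 0.01% (detergent screen) or 0.0001% Triton X-100; 5.3 nM AmpC reagent; cpd preinc 15 min RT; nitrocefin (800 uM stock) to start; A480 q20 s × 4 min; Activity was normalised to no-enzyme and no-compound control wells.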
Hits are given with their value; i = inactive; ? = inconclusive; nt = not tested or not shown; ! = not confirmed by another sample; [ ] = dose if it differs, or a comment. Calls come from the whole dose curve; as a rule, active = well fitted curve in the direction sought with a large enough effect; inconclusive = small, poorly fitted or top-dose-only effect, or another doubt; inactive = no such curve, though single readings can be large; an effect the other way counts as inactive or inconclusive.

SMILES	FBPA Giardia inh	Sm TGR block	AmpC inh detg	AmpC no deterg
O=C(Nc1cccc(Cl)c1)Nc1nnc(-c2ccncc2)s1	i	i	?	16µM
O=C(CN1C(=O)C2C3C=CC(C3)C2C1=O)NCCN1CCCc2ccccc21 (stereo unspecified)	i	50µM	?	i
N#Cc1c(N)oc(-c2ccco2)c1-c1ccco1	i	35.5µM	i	i
CCc1nnc(NC(=O)CCS(=O)(=O)c2ccccc2)s1	i	22.4µM	i	i
Cc1nc2ncnn2c(C)c1CCC(=O)NCCCN1CCN(c2cccc(Cl)c2)CC1	i	79.4µM	i	i
CCN(CC)[C@@H](C)CN1c2ccccc2Sc2ccccc21	i	nt	nt	nt
CC(=O)c1ccccc1N(C(=O)c1ccco1)C(C(=O)NC1CCCC1)c1ccc(C)cc1 (stereo unspecified)	i	i	i	i
CNc1sc(C(=O)c2cccs2)c(N)c1-c1nc2ccccc2s1	i	i	i	i
Cc1ccc(OCC(=O)OC2=C(C(=O)c3ccccc3)N(C)S(=O)(=O)c3ccccc32)cc1	nt	32µM	i	nt
O=C1CC(N2CCc3ccccc32)C(=O)N1c1ccc(F)cc1 (stereo unspecified)	i	i	?	i
CCOc1ccc(CCNC(=O)CCCc2nnc3n(CC)c(=O)c4sccc4n23)cc1	nt	i	i	nt
COc1ccc(-c2noc(CCC(=O)NCc3ccco3)n2)cc1	i	39.8µM	i	i
CS(=O)(=O)c1ccc2nc(NC(=O)Nc3cccc(Cl)c3)sc2c1	i	i	?	13µM
NS(=O)(=O)c1ccc(NC(=S)NCCc2ccccc2)cc1	?	nt	i	i
Cc1oc(C(=O)O)cc1CSCc1ccoc1C(=O)O	i	i	?	i
CNC(=O)c1ccsc1NC(=O)C1CCCN1S(=O)(=O)c1cccs1 (stereo unspecified)	nt	i	?	i
CC(=O)N1CCN(C(=O)c2cccc(S(=O)(=O)Nc3c(C)n(C)n(-c4ccccc4)c3=O)c2)CC1	nt	i	i	i
CCOc1ccc(CCNS(=O)(=O)c2cc(Br)cc3c2N(C(C)=O)CC3)cc1OCC	nt	i	i	nt
O=C(CSc1nccn1Cc1ccccc1)NCc1ccco1	nt	?	i	nt
CCCCn1c(N)c(N(CC(C)C)C(=O)c2ccc(C)c(S(=O)(=O)N3CCCCC3)c2)c(=O)[nH]c1=O	nt	i	i	i
O=C(CSc1nc2ccccc2s1)c1ccc(O)cc1O	i	i	i	7.08µM
O=C(CCC1N=C2c3ccccc3N=C(SCc3ccc(F)cc3)N2C1=O)NC1CCCCC1 (stereo unspecified)	nt	i	i	nt
CCOC(=O)CSC1=NN2CCS(=O)(=O)N=C2S1	i	10µM	i	i
CCCS(=O)(=O)c1c(S(=O)(=O)CCC)c2ccccn2c1C(=O)OC	i	28.2µM	i	i
COC(=O)CNc1n[nH]c(=S)[nH]c1=O	?	i	i	i
SMILES	FBPA Giardia inh	Sm TGR block	AmpC inh detg	AmpC no deterg
Cc1ccc(-c2noc(CCCC(=O)NCc3ccco3)n2)cc1	nt	i	i	nt
COC(=O)C1=C(C)N(Cc2ccco2)C(=O)N[C@H]1c1ccccc1	i	20µM	i	i
Cc1ccccc1Nc1nc(N)nc(COC(=O)[C@@H](NC(=O)c2c(F)cccc2F)C(C)C)n1	nt	i	?	i
Cn1c(=O)c(C(=O)CCl)c(N)n(CC2CC2)c1=O	i	14.1µM	?	i
CCOC(=O)c1cc(CC)sc1/N=C/C1C(=O)NC(=S)NC1=O	18µM	?	i	i
CCCS(=O)(=O)c1c(S(=O)(=O)CCC)c2cc(CC)ccn2c1C(=O)OC	i	i	i	i
Cc1cc(C)n2nc(SCC(=O)c3ccc[nH]3)nc2n1	i	31.6µM	i	i
COc1cc(/C=N/NC(=O)C23CC4CC(CC(C4)C2)C3)cc(Br)c1O	i[12.9 µM]	i	i	28.2µM
CC(/C=C1\SC(=S)N(CC(=O)O)C1=O)=C\c1ccccc1	?	i	i	i
Cc1ccc(-n2c(CCC(=O)O)ccc2-c2cccs2)cc1	i	12.6µM	i	i
O=P(c1ccccc1)(c1nc2ccccc2s1)N1CCOCC1 (stereo unspecified)	i	50µM	i	i
CSc1ccc(CCNC(=O)CN2C(=O)COc3ccc(S(=O)(=O)N4CCCCCC4)cc32)cc1	nt	i	i	nt
CCn1c(O)c(/C=N/NC(=O)c2ccccc2)c(=O)[nH]c1=S	i	i	i	i
COc1ccc(-c2cc(C(F)(F)F)n3ncc(C(=O)NCc4ccco4)c3n2)cc1	i	45µM	i	i
Cc1ccc(C)c(N2CCN(CCCNC(=O)C3COc4ccccc4C3)CC2)c1 (stereo unspecified)	nt	i	i	nt
CC1(C)CCC2=C(O1)c1ccccc1C(=O)C2=O	1.58µM	nt	nt	nt
CCCCN(CC)C(=O)c1nn(C)c2c1CSc1ccccc1-2	nt	44.7µM	i	nt
CS(=O)(=O)c1ccc2nc(NC(=O)Nc3ccc(Cl)c(Cl)c3)sc2c1	i	i	i	i
CCCC(C)c1nnc(NC(=O)CCS(=O)(=O)c2ccccc2)s1 (stereo unspecified)	i	89.1µM	i	i
O=C1/C(=C/C=C/c2ccco2)SC(=S)N1c1ccc(O)cc1	?	4.47µM	i	15.8µM
CSc1ccc(C(=O)C2CCCN(C(=O)c3nn(C)c(=O)c4ccccc34)C2)cc1 (stereo unspecified)	i	14.1µM	?	i
CCCC(=O)NC(Oc1ccccc1Cl)C(Cl)(Cl)Cl (stereo unspecified)	i	12.6µM	i	i
NS(=O)(=O)c1cccc(NC(=O)COC(=O)CCc2ccccc2)c1	i	i	i	i
O=C(O)CCc1ccc(-c2cccs2)n1NC(=O)c1ccc(Cl)cc1	i	50.1µM	i	i
Cn1c(O)c(C(c2ccncc2)c2c(O)n(C)c(=S)n(C)c2=O)c(=O)n(C)c1=S	i	15.8µM	i	i
SMILES	FBPA Giardia inh	Sm TGR block	AmpC inh detg	AmpC no deterg
CC(C)CCNC(=O)c1cnn2c(C(F)(F)F)cc(-c3ccco3)nc12	i	20µM	i	i
CN(C)c1ccc(NC(=S)NC(=O)/C=C/c2ccco2)cc1	i	i	i	i
O=C(CCCN1C(=O)/C(=C\c2ccco2)SC1=S)Nc1ccc(O)cc1C(=O)O	nt	10µM	?	i
CC1(C)CC2C1CC[C@]1(C)CCC3C(C(=O)O)CC(=O)O[C@]32C1 (stereo partly specified)	i	nt	nt	nt
CSCC[C@H](N)C(=O)NC[C@H]1CC[C@H](C(=O)N[C@@H](Cc2ccccc2)C(=O)O)CC1	i	i	i	i
COc1cc(NC(=O)CN(C)CCOc2ccccc2)c(C)cc1[N+](=O)[O-]	i	i	i	i
Cc1noc(C)c1C(=O)N1CCC2(CCN(Cc3ccncc3)CC2)CC1	i	nt	nt	nt
COc1ccc2c3c(c(=O)oc2c1)C1O[C@](CCCCN2C(=O)c4ccccc4C2=O)(Cc2cc(OC)c(OC)cc21)O3	i[12.9 µM]	?	?	i[11.4 µM]
O=c1c(C(c2ccccc2)c2c(O)nc3n(c2=O)CCS3)c(O)nc2n1CCS2	i	1.78µM	?	i
Cc1ccc(C(=O)NCCCNC(=O)Cc2ccc(Cl)cc2)cn1	nt	i	i	i
